# Screening results (PubChem)
# Rab9 prom act – activates the Rab9 promoter. Huh7 Rab9 promoter-luciferase reporter, luminescence, 24 h. Potency, µM (highest dose often 9.22 µM), inactives show top-dose activation, negative = inhibition, most hits filed as activators. 2.8% of 320,000 active; further: % of control where 0% means no effect; nearly all actives have a fitted effect of over 60% in size
#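 Luminescence from Amplite-detected luciferase (10 minutes, ambient) reports Rab9 promoter activation. Before that, stable Rab9-luciferase Huh7 cells (1500/well, reduced-serum OP-MEM I plus 10% FBS) were exposed to compound for 24 hours at 37C.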
# ELG1 genotoxic – inducers of genotoxicity in HEK293T ELG1-luciferase cells. 1.3% of 330,000 active. HEK293T ELG1-luciferase reporter, luminescence, 16 h. Potency, µM (series often up to 46 µM), without a hit: at the top dose activity change, positive = activation, usual class: activators. AID 504466; further: % of control where 0% means no effect; nearly all actives have a fitted effect of over 60% in size
#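 ELG1-luciferase HEK293T cells, 2,000/well; compound pinned in; 16 hr, 37 °C, 5% CO2; ONE-Glo, 30 min RT; luminescence on CCD imager.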
# NPC1 prom act – activates the NPC1 promoter | Huh7 NPC1 promoter luciferase reporter, 24 h | Potency, µM (highest dose often 9.22 µM), for the others: at the top dose activation, actives largely listed as activators | 2.4% of 320,000 active | AID 485313; further: % of control where 0% means no effect; nearly all actives have a fitted effect of over 60% in size
#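 Luminescence read-out of NPC1 promoter-driven luciferase in stably transfected Huh7 cells; compounds delivered in DMSO and left 24 h at 37C, 5% CO2, qHTS titration format.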
# SMN2 splice enh – SMN2 splice variant enhancement; HEK293 SMN2-luciferase splicing reporter, luminescence, 30-36 h; 2.8% of 210,000 active; Potency, µM (titrated, usually from 46.1 µM), without a hit: top-dose activity change, positive = activation, usual class: activators; further: % of control where 0% means no effect; nearly all actives have a fitted effect of over 55% in size
#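 qHTS luciferase splicing reporter: luminescence rises when SMN2 exon 7 is included in transfected HEK293 cells. Compound exposure lasted 30-36 h at 37C, with 4.5 mM final sodium butyrate as control, followed by a ONE-Glo read.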
# p53 reactivator – restores transcriptional activity of mutant p53; H1299 p53-A138V BP100-luciferase reporter, luminescence, 24 h; Potency, µM (series often up to 92.2 µM), for inactives: at the highest dose activity change, positive = activation, actives largely listed as activators; 0.063% of 320,000 active; AID 504706; further: % of control where 0% means no effect; nearly all actives have a fitted effect of over 45% in size
#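 p53-null H1299 cells stably carrying temperature-sensitive p53-A138V and a BP100-luciferase reporter were pinned with compounds (4-point, 1:5 series) and held 24 hrs at 37 deg C. Luminescence was read 10 min after detection reagent.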
# FLuc modulator – counter-screen for miR-21 project: firefly luciferase inhibitors or activators; purified FLuc, Km substrates, luminescence inhibition; Potency, µM (series often up to 57.5 µM), inactives show at the top dose activity change, negative = inhibition, usual class: inhibitors; 6.9% of 360,000 active; AID 588342;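 further: plate controls were vehicle for no effect and reference inhibitor for full effect; nearly all actives have a fitted effect of over 55% in size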
# Target sequence (P08659 whole entry, looked up): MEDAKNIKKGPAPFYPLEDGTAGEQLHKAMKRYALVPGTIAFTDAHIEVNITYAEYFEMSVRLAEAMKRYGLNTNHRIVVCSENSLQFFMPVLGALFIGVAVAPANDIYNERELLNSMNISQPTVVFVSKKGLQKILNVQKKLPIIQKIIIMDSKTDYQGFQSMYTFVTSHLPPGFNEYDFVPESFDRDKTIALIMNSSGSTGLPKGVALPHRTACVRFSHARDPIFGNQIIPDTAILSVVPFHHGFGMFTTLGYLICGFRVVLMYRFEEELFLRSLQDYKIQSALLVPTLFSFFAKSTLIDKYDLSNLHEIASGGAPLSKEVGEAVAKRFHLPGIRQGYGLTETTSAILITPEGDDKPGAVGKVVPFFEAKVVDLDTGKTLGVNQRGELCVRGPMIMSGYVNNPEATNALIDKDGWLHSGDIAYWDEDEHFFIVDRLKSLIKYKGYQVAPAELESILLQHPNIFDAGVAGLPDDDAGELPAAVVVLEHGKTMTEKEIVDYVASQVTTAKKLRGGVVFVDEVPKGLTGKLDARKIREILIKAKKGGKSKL
#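 Purified P. pyralis luciferase (10nM final) with 10uM D-luciferin and 10uM ATP (Km levels) in 50mM Tris acetate pH 7.5, 10mM Mg acetate, 0.01% Tween-20, 0.05% BSA; qHTS 6-point titration, ~60 µM downward; luminescence read.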
# An asterisk follows results filed as active; ? = inconclusive; · = no result given; ! = not confirmed by another sample; [ ] = remark or other dose. Sampled rows, rich in hits. Any-hit rate of the full collection: about 7.4%. The call rests on the fitted dose curve; in most records, active means well fitted curve in the direction sought with a large enough effect; inconclusive means small, poorly fitted or top-dose-only effect, or another doubt; inactive means no such curve, though single readings can be large; an effect the other way counts as inactive or inconclusive. Potency means the concentration at half of the fitted maximal effect.
SMILES,Rab9 prom act,ELG1 genotoxic,NPC1 prom act,SMN2 splice enh,p53 reactivator,FLuc modulator
CCN(C(=O)Cn1nc(Cc2cccnc2)c2ccccc2c1=O)c1ccccc1F,·,·,·,-21%,·,-2%
C1CCN(CC[C@@H]2CCCCN2)CC1,·,·,·,-6%[9.22 µM],·,·
O=C(CSc1nc2cc(Cl)ccc2o1)NCCc1ccccc1,-6%,0%,1%,·,-7%,3%
CCc1ccc2c(O)c3c(cc2c1C(=O)OC)C(=O)c1c(O)ccc(O)c1C3=O,·,·,·,4%,·,·
Cc1cccc(NC(=O)CSc2cc(C)c3ccccc3n2)c1,·,·,·,8.9µM*,·,-18%
O=C(O)Cc1sc(Nc2ccccc2)nc1-c1cccs1,27%,?,?,·,13%,12µM*
O=C(/C=C/c1ccccc1F)c1ccoc1,4%,-1%,-4%,1%,-31%,12µM*
CC(C)c1ccc(/C=N\NC(=O)c2ccc(Cn3cccn3)o2)cc1,11%,10%,?,25%,?,1.3µM*
COc1ccc(OC)c(NC(=O)Cn2c(=O)n(-c3cccc(C)c3)c(=O)c3c2c2cc(C)ccc2n3C)c1,·,·,·,4%,·,2%
COc1ccc2c(C)c(CC(=O)NCCc3ccc(Cl)cc3)c(=O)oc2c1C,·,·,·,17%,·,2%
Clc1ccc(-c2nc3nc4ccccc4nc3n2Cc2ccco2)cc1,4%,23µM*,0%,18µM*,?,?
O=C(NC(Cc1ccccc1)C(=O)O)/C(=C/c1cccc([N+](=O)[O-])c1)NC(=O)c1ccco1 (stereo not given),-1%,-1%,0%,·,0%,1%
COc1cc(OC)cc(C(=O)Nc2cccc(NC(=O)c3ccccc3)c2)c1,0%,-7%,-4%,·,-3%,17µM*
CCOC(=O)N/N=C\c1ccccc1OC/C=C/c1ccccc1,24%,?,?,·,13%,4.3µM*
COC(=O)c1ccccc1NC(=O)c1ccc2nccnc2c1,1%,-2%,0%,0%,12%,-16%
Cc1cc(C)cc(C(=O)Nc2ccc(N3CCCC3)cc2)c1,1µM*,?,2.2µM*,8.9µM*,6%,1.9µM*
Cc1csc2nc(-c3cccc(NC(=O)c4ccc(S(N)(=O)=O)cc4)c3)cn12,·,·,·,·,·,9.5µM*
CCc1nn2c(=O)cc(COC(=O)c3ccc(SC)cc3OC)nc2s1,-5%,-2%,-2%,·,-4%,-1%
O=C(O)/C=C\C(=O)N1Cc2cc3ccccc3nc2C1,·,·,·,-10%[9.22 µM],·,·
Cc1ccc(-c2csc(N3CCC[C@@H]3C(=O)NCCn3c(-c4ccncc4)nc4ccccc43)n2)cc1,2%,-9%,-1%,·,5%,-13%
COC(=O)CSc1nnc(SCc2ccc(OC)cc2)s1,-11%,0%,0%,1%,-2%,24µM*
CS(=O)(=O)c1cccc(-c2csc(N3CCC(C(N)=O)CC3)n2)c1,?,10%,2.5µM*!,·,5%,0%
CCCC(=O)Oc1ccc(-c2nccc(C(OC)OC)n2)cc1,?,12%,7%,-1%,3%,13µM*
CCOc1ccccc1NC(=O)NNC(=O)c1ccc2ccccc2c1,7%,-2%,19%,·,-30%,-4%
Cc1ccsc1-c1ccnc(-n2cccc2)n1,12%,0%,4%,-13%,14%,?
SMILES,Rab9 prom act,ELG1 genotoxic,NPC1 prom act,SMN2 splice enh,p53 reactivator,FLuc modulator
CC1CCN(C(=O)CCc2nnc(-c3ccccc3)o2)CC1,?,?,?,·,12%,15µM*
Cc1ccccc1C(=O)Nc1ccccn1,·,·,·,-19%,·,-13%
O=C(Nc1cccc(NC(=O)c2ccco2)c1)c1ccccc1,3%,0%,2%,·,5%,?
O=C(Cn1c(SCC(=O)Nc2ccc(F)cc2)nc2ccccc21)NCc1ccccc1Cl,·,·,·,·,·,2%
C/C(=N\NC(=O)c1ccncc1)c1cccc(NC(=O)c2ccc(Cl)s2)c1,1%,-1%,24%,·,1%,19µM*
Cc1ccc(S(=O)(=O)N2CCc3cc(C(=O)Nc4ccc(C)c(C)c4)ccc32)cc1,·,·,·,-7%,·,0%
O=C(Nc1ccccc1)c1ccc(CSc2ncccn2)cc1,1µM*,?,1.1µM*,13µM*,10%,3.4µM*
O=c1oc2c(O)cccc2cc1-c1nc2ccccc2[nH]1,0.79µM*,?,0.56µM*,·,?,0.67µM*
COc1ccc(-c2nc(SCC(=O)NC3CCCCC3)n[nH]2)cc1,-3%,-4%,-10%,·,0%,15µM*
Cc1cc(C)cc(OCc2ccc(C(=O)NN)o2)c1,-3%,-1%,0%,·,1%,-2%
COc1ccc(-c2cc(C(=O)N3CCOCC3)c3cc(C)ccc3n2)cc1,0%,2%,5%,1%,-3%,17µM*
COc1ccc(N2CCN(c3cc(C)c4ccccc4n3)CC2)cc1,0%,-11%,-11%,-28%,0%,0%
Cc1ccc(-n2ncc3ccccc3c2=O)cc1Cl,2.8µM*,?,2.5µM*,14µM*,6%,5.4µM*
CCCOc1ccc(N2C(=O)C/C(=C\c3ccccc3)C2=O)cc1,-1%,-9%,-3%,·,-8%,0%
CCCCCC(=O)Nc1ccc(C(=O)COC(=O)CN2C(=O)NC3(CCCC3)C2=O)cc1,2%,?,8%,·,5%,1%
CCCCNc1c(-c2cccc(-c3ccc(OC)cc3)c2)nc2ccc(C)cn12,10%,-5%,16%,·,-3%,9.5µM*
O=C(Nc1ccc(N2CCCC2)cc1)C(c1ccccc1)c1ccccc1,-4%,3%,-2%,-13%,-3%,3%
NC(N)=NNC(=O)C(=O)O,·,·,·,10%[9.22 µM],·,·
CCCOc1ccc(C(=O)Nc2ccc3oc(-c4ccc(N(C)C)cc4)nc3c2)cc1,·,·,·,9%,·,-12%
Cc1cccc(-n2ncc3c(N4CCCCCC4)ncnc32)c1,·,·,·,·,·,0.6µM*
COc1cccc(NC(=O)c2cccc(C)c2[N+](=O)[O-])c1,?,?,10%,?,4%,19µM*
O=C(c1ccccc1)C1CCN(C(=O)C2CCC(=O)N(Cc3ccccc3F)C2)CC1 (stereo not given),6%,-8%,1%,·,6%,-2%
CCc1ccc(-c2ccc(SCc3ccccn3)nn2)cc1,?,?,3.2µM*,?,13%,8.5µM*
CCOC(=O)c1c(C)c(C(=O)Nc2ccc3c(c2)OCO3)c(C)n1C,1%,2%,5%,-29%,5%,-13%
